An excerpt weighted towards active compounds, which were near 11% of everything screened.
Tau fluor counter = Counterscreen qHTS for Inhibitors of Tau Fibril Formation, Fluorescence Polarization; AID 1463, 2008; tau K18 P301L Alexa594 fluorescence, heparin fibrillization; Potency, µM (highest dose often 57.7 µM), inactives show top-dose activity change, negative = decrease; 280,000 tested, 0.93% active; further: potency means the concentration at half of the fitted maximal effect; nearly all actives have a fitted effect of over 55% in size
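Human tau K18 P301L (15 uM unlabeled, 0.24 uM Alexa 594-labeled) in 100 mM sodium acetate pH 7 with 20 uM heparin, 6 hr at 37 C. ThT 30 uM added, 1 hr ambient; Alexa 594 FP and total fluorescence read at 555/632 nm.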
G9a block = qHTS Assay for Inhibitors of Histone Lysine Methyltransferase G9a | Histone-lysine N-methyltransferase EHMT2 (Homo sapiens), Q96KQ7 | G9a H3K9 monomethylation, AlphaScreen, 2 h | Potency, µM (series often up to 102 µM), for inactives: at the top dose activity, negative = inhibition, most hits filed as inhibitors | 350,000 tested, 8.8% active; further: potency means the concentration at half of the fitted maximal effect; nearly all actives have a fitted effect of over 75% in size
Target sequence (Q96KQ7 913-1193 limits assumed): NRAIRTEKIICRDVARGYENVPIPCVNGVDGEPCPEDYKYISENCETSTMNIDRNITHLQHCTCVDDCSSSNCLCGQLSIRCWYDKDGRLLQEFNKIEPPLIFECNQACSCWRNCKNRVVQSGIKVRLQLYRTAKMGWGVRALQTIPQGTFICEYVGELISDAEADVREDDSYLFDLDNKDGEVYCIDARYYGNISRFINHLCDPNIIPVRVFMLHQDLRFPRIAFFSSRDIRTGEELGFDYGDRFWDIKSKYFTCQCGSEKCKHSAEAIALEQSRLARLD
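Chemiluminescent proximity detection of H3K9 monomethylation, read after 10 min bead incubation in the dark. Reaction: 20 nM G9a, 500 nM biotin-H3K9 peptide, 20 uM SAM cofactor, 2 h, room temperature, following 15 min enzyme-compound preincubation.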
Sfp inh = qHTS Assay for Inhibitors of Bacillus subtilis Sfp phosphopantetheinyl transferase (PPTase). 310,000 tested, 3.5% active. Biochemical Sfp PPTase activity, qHTS. Potency, µM, without a hit: largest response in the series, negative = inhibition, most hits filed as inhibitors;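 further: the enzyme is Sfp with the accession as filed and its product quenches rhodamine fluorescence; potency means the concentration at half of the fitted maximal effect; 0% = enzyme reaction without inhibitor and -100% = no enzyme wells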
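Fluorescence-quenching assay: 15 nM Sfp-PPTase preincubated 15 min at room temperature with compound, then 5 uM rhodamine-CoA and 12.5 uM BHQ-2-labelled YbbR peptide added. Fluorescence (ex 525/em 598 nm) read at start and after 30 min; difference gives rate.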
FBPA coupling cs = qHTS Assay for Inhibitors of Fructose-1,6-bisphosphate Aldolase from Giardia Lamblia: Coupling assay counterscreen. activity change, negative = inhibition, % at 58.2 µM, hits read low. 290,000 tested, 0.67% active. coupling enzyme system counterscreen, AmpLite Red fluorescence. AID 2472, 2010; in the data active means activity change below about -30%
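Activity here indicates interference with the coupling reaction, not aldolase inhibition. Compounds at 57.5 uM final met coupling enzymes for 10 min at RT; substrate and AmpLite Red detection followed, with a 525/598 nm fluorescence read after 20 min.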
Tau ThT inhib = qHTS for Inhibitors of Tau Fibril Formation, Thioflavin T Binding; Microtubule-associated protein tau (Homo sapiens), P10636; recombinant tau K18 P301L (four-repeat tau fragment), heparin-induced fibrillization, ThT fluorescence; Potency, µM (titrated, usually from 57.4 µM), for the others: top-dose activity, negative = inhibition, usual class: inhibitors; 270,000 tested, 2.1% active; AID 1460, 2008; further: potency means the concentration at half of the fitted maximal effect; nearly all actives have a fitted effect of over 55% in size
Target sequence (P10636 561-689 P618L limits assumed): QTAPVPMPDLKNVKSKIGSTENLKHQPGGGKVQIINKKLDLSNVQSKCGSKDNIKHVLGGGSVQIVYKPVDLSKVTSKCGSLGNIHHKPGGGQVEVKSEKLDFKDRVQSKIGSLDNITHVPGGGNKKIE
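In this qHTS, human K18 P301L tau is incubated with compound and heparin for 6 hr at 37 C, and Thioflavin T fluorescence then reports fibril load.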
Tau FP inhib = qHTS for Inhibitors of Tau Fibril Formation, Fluorescence Polarization; Microtubule-associated protein tau (Homo sapiens), P10636; K18 P301L tau heparin fibrillization, Alexa594 FP, 6 h; Potency, µM (top dose mostly 57.7 µM), for inactives: at the top dose activity, negative = inhibition, hits mostly inhibitors; 280,000 tested, 0.39% active; AID 1468, 2008; further: potency means the concentration at half of the fitted maximal effect; nearly all actives have a fitted effect of over 55% in size
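Recombinant K18 P301L […], labeled with Alexa 594 at 0.24 uM over 15 uM unlabeled; heparin inducer 20 uM final; 37 C, 6 hr; FP endpoint.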
* = called active by the depositor; [ ] = dose if it differs, or a comment. Unless noted, the call rests on the fitted dose curve; in most records, active means well fitted curve in the direction sought with a large enough effect; inconclusive means small, poorly fitted or top-dose-only effect, or another doubt; inactive means no such curve, though single readings can be large; an effect the other way counts as inactive or inconclusive. Unless noted, on the % scale 0 is the no-effect control and ±100 the full control effect.

Screening COc1ccc(-c2ccc(CCC(=O)O)n2-c2ccccc2OC)cc1 returned G9a block inconclusive, Sfp inh -11.5% and FBPA coupling cs 8.9.
O=C(Cc1ccccc1)NCc1n[nH]c(=S)n1-c1ccccc1 was read as Tau fluor counter -7.1%, G9a block inconclusive, Sfp inh 4.7%, FBPA coupling cs -0.2, Tau ThT inhib -6.7% and Tau FP inhib 1.8%.
For C=CCn1c(C(CCCC)CC(O)COCC(C)C)n[nH]c1=S (stereo not given) the results were Tau fluor counter -10.0%, G9a block 31.6µM*, Sfp inh inconclusive, FBPA coupling cs -0.3, Tau ThT inhib -1.8% and Tau FP inhib -0.4%.
For Cc1ccccc1CC(=O)c1ccc(O)c(C)c1O the results were Tau fluor counter inconclusive, G9a block 11.2%, Sfp inh 1.1%, FBPA coupling cs -1.4, Tau ThT inhib -15.9% and Tau FP inhib inconclusive.
Screening COc1ccc(/C=C2\CCn3c2nc2cc(C(=O)O)ccc2c3=O)cc1O returned Tau fluor counter -6.4%, G9a block inconclusive, Sfp inh 9.0%, FBPA coupling cs -10.9, Tau ThT inhib -2.9% and Tau FP inhib 7.1%.
For CC(C)n1cnc2cc(NCc3nc4ccccc4n3C)ccc21 the results were Tau fluor counter -16.3%, G9a block 44.7µM*, Sfp inh -3.0%, FBPA coupling cs 0.3, Tau ThT inhib -9.5% and Tau FP inhib 4.2%.
COc1cc(C2/C(=C(\O)c3ccc4c(c3)OCCO4)C(=O)C(=O)N2Cc2ccco2)ccc1O (stereo not given) was read as G9a block 50.1µM* and Sfp inh 3.7%.
For CC(=O)c1cccc(N=c2scc(-c3ccc(S(=O)(=O)N4CCOCC4)cc3)n2CCO)c1 the results were Tau fluor counter -14.9%, G9a block 44.7µM*, Sfp inh -9.2%, FBPA coupling cs -0.4, Tau ThT inhib -4.7% and Tau FP inhib 4.9%.
For Cc1ccc(NC(=O)Cn2c(=O)c3ccc(Cl)cc3n3nncc23)cc1 the results were Tau fluor counter 7.2%, G9a block 4.3%[59 µM], Tau ThT inhib 8.6% and Tau FP inhib -1.0%.
O=C(CC1Oc2ccc(Cl)cc2NC1=O)NC1CCCCCC1 (stereo not given) was read as Tau fluor counter -4.6%, G9a block 79.4µM*, Sfp inh -8.0%, FBPA coupling cs 1.5, Tau ThT inhib -2.1% and Tau FP inhib -4.2%.
Screening COc1ccc(Oc2ncc3nc(-c4cccc(C#N)c4)c(=O)n(C)c3n2)cc1 returned G9a block 5.2%[0.501 µM], Sfp inh 13.9% and FBPA coupling cs 4.7.
Screening Cc1ccc(CSCC(=O)N(CCC(C)C)c2c(N)n(Cc3ccccc3)c(=O)[nH]c2=O)cc1 returned G9a block 4.5%[0.501 µM].
`Cc1ccc(C2C3=C(CC(C)(C)CC3=O)Nc3[nH]c(=S)[nH]c(=O)c32)cc1` (stereo not given) gave Tau fluor counter -7.5%, G9a block inconclusive, Sfp inh 14.1µM*, FBPA coupling cs 2.9, Tau ThT inhib -10.8% and Tau FP inhib -4.8%.
`O=C1N(Cc2cccc(Cl)c2)C[C@@H]2C[C@@H](c3cccc4ncccc34)N3CCC[C@@]123` gave Tau fluor counter -11.3%, G9a block 1.5%, Sfp inh 18.6%, FBPA coupling cs 3.0, Tau ThT inhib -4.2% and Tau FP inhib -8.1%.
`Cc1ccn2c(Nc3ccc4c(c3)OCCO4)c(-c3ccccc3O)nc2c1` gave Tau fluor counter inconclusive, G9a block 8.91µM*, Tau ThT inhib -15.7% and Tau FP inhib 13.1%.
Screening Fc1ccc(N2CCN(C(=S)NCc3ccco3)CC2)cc1 returned Tau fluor counter -15.9%, G9a block inconclusive, Sfp inh 11.3%, FBPA coupling cs -0.2, Tau ThT inhib -15.1% and Tau FP inhib 7.2%.
`CN(N=O)C(=O)N[C@H]1C(O)OC(CO)[C@@H](O)[C@H]1O` (stereo not given in full) gave Tau fluor counter 1.5%, Sfp inh -10.3%, FBPA coupling cs 1.8, Tau ThT inhib 0.1% and Tau FP inhib -8.5%.
Screening COc1ccc(Cl)cc1NC(=O)c1cc(S(=O)(=O)N2CCC(C)CC2)cn1C returned Tau fluor counter -14.6%, G9a block -2.3%[59 µM], Tau ThT inhib 8.1% and Tau FP inhib -12.6%.
Cc1ccc(N=Nc2ccc(C)cc2NC(=O)Nc2ccccc2F)cc1 was read as Tau fluor counter inconclusive, G9a block 6.8%[12.7 µM], Sfp inh -11.8%, FBPA coupling cs 3.2, Tau ThT inhib 1.26µM* and Tau FP inhib -9.2%.
`c1ccc2c3c([nH]c2c1)-c1[nH]ncc1CC3` gave Tau fluor counter inconclusive, G9a block 35.5µM*, Sfp inh 2.8%, FBPA coupling cs -0.4, Tau ThT inhib inconclusive and Tau FP inhib inconclusive.
For CCOC(=O)C(=O)N1CCC(C(=O)OC)CC1 the results were Tau fluor counter -2.8%, G9a block 35.5µM*, Sfp inh 10.9%, FBPA coupling cs 3.3, Tau ThT inhib -0.1% and Tau FP inhib 9.1%.
Screening COc1ccc(/C=C/c2cc(C(F)(F)F)[nH]c(=O)n2)cc1OC returned Tau fluor counter 13.7%, G9a block 7.5%, Sfp inh 17.5%, FBPA coupling cs -2.2, Tau ThT inhib 10.9% and Tau FP inhib -4.1%[2.34 µM].
`CCOC(=O)/C(=C\c1ccc(Cl)cc1)c1nc2sc(C)c(C)c2c(=O)[nH]1` gave Tau fluor counter -2.6%, G9a block 25.1µM*, Sfp inh 39.8µM*, FBPA coupling cs 1.9, Tau ThT inhib inconclusive and Tau FP inhib -3.3%.
CN(C)CCCN(C(=O)c1ccc(C(=O)c2ccccc2)cc1)c1nc2cc3c(cc2s1)OCO3 was read as G9a block inconclusive, Sfp inh -20.2% and FBPA coupling cs -0.1.
`Cc1c(C)n(Cc2ccc(F)cc2)c2ccc(C(=O)NCCN3CCOCC3)cc12` gave G9a block 50.1µM*, Sfp inh -11.3% and FBPA coupling cs 1.0.
